Assay results published in PubChem BioAssay (Tox21).
Several values for one entry are separate records, joined by “and”; a condition that tells them apart may be missing. Equal values may be shown once. A structure can be active in one record and inactive in another. Activity calls are given as the source filed them. Entries that show only a call come without a potency. The call rests on the fitted dose curve; in most records, active means well fitted activation curve with a large enough effect in the repeat runs; inconclusive means weak or mixed curves; inactive means flat fitted curve, though single readings scatter.

Experiment: A CellTox Green Cytotoxicity Assay to monitor cytotoxicity in HEK293 cells - 0 hour (AID 1224869); further: nearly all actives have a fitted effect of over 50% in size
Details: CellTox Green fluorescence; series mostly up to 76.8 µM
Description: National Center for Advancing Translational Sciences [NCATS]
NIH Chemical Genomics Center [NCGC]
U.S. Environmental Protection Agency [EPA]
National Institutes of Environmental Health Sciences [NIEHS]
National Toxicology Program [NTP]
Cell-based models are critical for drug discovery. Determining the natural cytotoxic effects resulting from test compounds is an essential research activity. A CellTox Green Cytotoxicity Assay to monitor cytotoxicity in real time of continues cell culture during 40 hours of the compound treatment was used to screen Tox21 10K library compounds in Hek293 cells. CellTox Green Cytotoxicity Assay is a nonlytic, homogeneous, biofluorescent method to measure cytotoxicity in cell culture after experimental manipulation. The assay system uses a proprietary asymmetric cyanine dye that is excluded from viable cells but preferentially stains the dead cell's DNA. […] Viable cells produce no appreciable increases in fluorescence. Therefore, the fluorescence signal produced by the binding interaction with dead cell DNA is proportional to cytotoxicity.
The mixture of Hek293 cell suspension and reagents were dispensed at 600cells/6 ul/well in 1536-well tissue culture treated black solid bottom plates using a Multidrop dispenser. After the assay plates were incubated at a 37 C/5% CO2 incubator for 5 hours, 23 nL of compounds dissolved in DMSO, positive and negative controls was transferred to the assay plate by a pintool work station. The plates were incubated at 37 C for 40 hours. The fluorescence intensity were measured at 0h, 8h, 16h, 24h, 32h and 40h time points using ViewLux plate reader during compound treatment.
Potency means the concentration at half of the fitted maximal effect.

| Compound | Potency |
| --- | --- |
| O=C(O)Cc1ccccc1 | inactive |
| Cc1ccc(N=C=O)cc1N=C=O | inactive |
| C[C@H]1C(=O)O[C@@H]2CCN3CC=C(COC(=O)[C@](C)(O)[C@]1(C)O)[C@H]23 | inactive |
| OCc1ccco1 | inactive |
| [N-]=[N+]=CC(=O)OC[C@H](N)C(=O)O | 38.9 µM (active) and inactive |
| FC(F)(F)c1ccc(Cl)cc1 | inactive |
| C=C(C)C(=O)OCC(CC)CCCC (stereo not given) | inactive |
| CCOc1ccc(N)cc1 | inactive |
| Nc1ncc([N+](=O)[O-])s1 | inactive |
| COS(=O)(=O)OC | inactive |
| O=C(O)COc1ccccc1 | inactive |
| Cl/C=C/Cl | inactive |
| C=CC(=O)OCC(CC)CCCC (stereo not given) | inactive |
| OCC(O)CCl (stereo not given) | inactive |
| COc1nc(NC(C)C)nc(NC(C)C)n1 | inactive |
| CCOC(=O)CC(SP(=O)(OC)OC)C(=O)OCC (stereo not given) | inactive |
| CN(C)C(=O)Cl | inactive |
| NNc1ccccc1 | inactive |
| CCCOC(=O)c1ccccc1C(=O)OCCC | inactive |
| COP(=S)(OC)SCN1C(=O)c2ccccc2C1=O | inactive |

| Compound | Potency |
| --- | --- |
| CCCCC(CC)C(=O)Cl (stereo not given) | inactive |
| O=C(O)CCCc1ccc(N(CCCl)CCCl)cc1 | inactive |
| CNCC(O)c1ccc(O)cc1 (stereo not given) | inactive |
| CN(C)C(=O)Nc1cccc(C(F)(F)F)c1 | inactive |
| CC(C)c1cccc(C(C)C)c1O | inactive and 38.9 µM (active) |
| Oc1ccc(Cl)cc1 | inactive |
| CCSC(=O)N1CCCCCC1 | inactive |
| CN(C)CCC#N | inactive |
| O=P1(NCCCl)OCCCN1CCCl (stereo not given) | inactive |
| COP(=S)(OC)Oc1ccc(SC)c(C)c1 | inactive |
| O=S(=O)(O)OOS(=O)(=O)O | inactive |
| ClCCOCCCl | inactive |
| Cc1cccc(C)c1NC(=O)CN1CCCC1=O | inactive |
| c1ccc2c(c1)CCCC2 | inactive |
| O=C(O)c1cc(Oc2ccc(C(F)(F)F)cc2Cl)ccc1[N+](=O)[O-] | inactive |
| Cc1cc(O)ccc1Cl | inactive |
| O=C/C=C/c1ccccc1 | inactive |
| O=C(O)C(Br)Br | inactive |
| CNc1cnn(-c2cccc(C(F)(F)F)c2)c(=O)c1Cl | inactive |
| CC(C)(C)C(=O)CCl | inactive |
